# According to PubChem BioAssay:
# Biological target: Concanavalin-A (Canavalia ensiformis) (UniProt P02866)
# Experiment: compounds binding concanavalin A lectin – biochemical, small-molecule microarray, Alexa647 label, 635 nm, artefact control for SMM control protein annotation, primary screen (AID 1127);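 also: z combines 667 nm emission intensity with signal-to-noise across three replicate slides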
# Settings: ConA-A647 binding fluorescence, higher = more signal
# Sequence of Concanavalin-A (Canavalia ensiformis) (P02866 whole entry, looked up): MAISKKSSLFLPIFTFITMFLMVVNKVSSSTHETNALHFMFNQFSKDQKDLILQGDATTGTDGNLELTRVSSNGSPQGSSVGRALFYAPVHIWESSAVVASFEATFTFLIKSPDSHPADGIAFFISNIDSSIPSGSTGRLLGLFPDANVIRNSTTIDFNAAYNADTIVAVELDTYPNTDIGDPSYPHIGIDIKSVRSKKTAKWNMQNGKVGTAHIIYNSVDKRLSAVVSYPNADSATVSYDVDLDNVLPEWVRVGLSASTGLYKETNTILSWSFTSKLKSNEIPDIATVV
row,Structure (SMILES),composite z-score
1,COCCOC(=O)N1C(=O)[C@@]2(c3cc(C#CC4(O)CCCCCC4)ccc31)[C@H](c1ccc(OCCO)cc1)N1[C@H](c3ccccc3)[C@H](c3ccccc3)OC(=O)[C@H]1[C@@H]2C(=O)N1CCN(c2ncccn2)CC1,1.13
2,COc1ccc(C#Cc2ccc3c(c2)[C@]2(C(=O)N3)[C@H](C(=O)Nc3nc4ccccc4s3)[C@H]3C(=O)O[C@H](c4ccccc4)[C@H](c4ccccc4)N3[C@@H]2c2ccc(O)cc2)cc1,1.12
3,OCCCC1=CC(c2cccs2)N(Cc2cc3c(cc2Br)OCO3)CC1 (centres undefined),0.795
4,CCN(CC)c1ccc(N2CC=CC34O[C@@H]5C=CCCOC(=O)C5[C@H]3C(=O)N(CCCCCCO)[C@@H]4C2=O)cc1 (some centres undefined),-0.1
5,CCCCCN1CC=CC23O[C@@H]4/C=C\CCC(C)OC(=O)C4[C@H]2C(=O)N(C(C)CO)[C@@H]3C1=O (some centres undefined),-0.211
6,CC(C)OC(=O)C=C1C[C@@H](c2ccccn2)O[C@@H](c2ccccn2)O1,-0.333
7,C=CCOC(=O)[C@H]1[C@@H]2C(=O)O[C@@H](c3ccccc3)[C@@H](c3ccccc3)N2[C@@H](c2ccc(OCCOC(=O)[C@@H]3C[C@@H]4C(=O)N[C@@H](CCCCNC(C)=O)C(=O)N4[C@@H]3c3ccc(O)cc3)cc2)[C@]12C(=O)Nc1ccccc12,1.2
8,Cc1nc2cc(Br)ccc2c(=O)o1,0.724
9,C=CCOC(=O)[C@H]1[C@@H]2C(=O)O[C@@H](c3ccccc3)[C@@H](c3ccccc3)N2[C@@H](c2ccc(OCCOC(=O)[C@H]3C[C@H]4C(=O)N[C@@H](CCCCNC(C)=O)C(=O)N4[C@H]3c3ccc(O)cc3)cc2)[C@]12C(=O)Nc1ccc(I)cc12,1.09
